Measured values taken from ChEMBL document CHEMBL3988442, “University of Dundee, Small-Polar-MMV Screening Library” (2021).
Screen size: about 48,000 compounds; about 13,000 (27%) showed an effect of 50% or more. This is one part of the list.

Tested on: Wolbachia pipientis
Assay: Anti-Wolbachia Cell-Based Screen
Assay type: functional
Parameters: scale not given: in the data most compounds retested in dose-response had high values
Details: 5 µM

Row | Compound | Percent Effect [%]
1 | COc1ccc(-c2noc(-c3ccc(N4CCC[C@H]4CO)nc3)n2)cc1 | -7.045
2 | COc1cccc2ccc(CN3CCN(c4ccncc4)CC3)nc12 | 12.14
3 | COCCN1CCC(CNC(=O)C2(C#N)CCCCC2)CC1 | -10.25
4 | CCc1ncc2c(n1)CN(Cc1nnc(C)o1)CC2 | 12.23
5 | O=C(NCC1CC1)[C@H]1CC[C@@H]2[C@@H](CCN2Cc2nccs2)O1 | 114.7
6 | CCc1c(C)nc(N)nc1NCCSCc1[nH]cnc1C | -21.58
7 | Cn1ncc(N2CCC(CNC(=O)[C@@H](N)C3CCCCC3)CC2)cc1=O | -13.96
8 | CCC(C)Oc1ccc(CNCCNC(C)=O)cc1Cl (stereo not drawn) | 110
9 | CC1(C(=O)N2CCOCC2)CN(Cc2c[nH]cn2)CCO1 (stereo not drawn) | 123.4
10 | CC(C)(C)c1cnc(CN2CCC(NC(=O)CC3CCCC3)CC2)o1 | 1.419
11 | COc1cccc(Cn2c(C3CCNCC3)cc3cccnc32)c1.Cl | 140.1
12 | Cc1noc(C)c1CC(=O)N1CC[C@@](C)(O)[C@H](Oc2ccccc2)C1 | 138.5
13 | CC(C)NC(=O)N1CCN(C(=O)N(C)C)CC2(CC(=O)N(C)C2)C1 (stereo not drawn) | 11.38
14 | CC(C(=O)N1CCCC1)S(=O)(=O)Cc1noc(C(C)(C)C)n1 (stereo not drawn) | -6.108
15 | FC(F)(F)c1cccc(C2(CNCc3ccncc3)CCOCC2)c1 | -7.872
16 | Cc1ccc(OCCCNC(=O)NC(C)c2nncn2C)cc1 (stereo not drawn) | 6.672
17 | CC(=O)N1CCc2c(nc(-c3cccnc3)nc2N(C)CC(O)CO)C1 (stereo not drawn) | -2.171
18 | Cc1noc(C2CCN(C(=O)c3ccc(N(C)C)nc3)CC2)n1 | -12.04
19 | Cc1csc2c(N3CCC(NCCCc4cnn(C)c4)CC3)ncnc12 | -7.863
20 | Cc1ccc(NC2CCN(C(=O)c3sccc3C3CC3)CC2)nn1 | 97.28
21 | CCOC(=O)C1CSCCN1C(=O)c1ccc(-n2nc(C)cc2C)cc1 (stereo not drawn) | 16.86
22 | CN(C)CCNCC1CCOC(C)(C)C1 (stereo not drawn) | 114.8
23 | Cn1c(C2CC2)nc2c1CCN(CCS(=O)(=O)c1ccccc1)C2 | -2.763
24 | CC(C)n1cc(CN2CCCN(C(=O)CC3CCCO3)CC2)cn1 (stereo not drawn) | 115.9
25 | COc1ccc(C(=O)N2CCCC(NC(=O)C(C)C)C2)c(O)c1 (stereo not drawn) | 103.8

Row | Compound | Percent Effect [%]
26 | CS(=O)(=O)N[C@H]1CN(C(=O)CCc2ccco2)C[C@@H]1C1CC1 | -12.24
27 | COc1cc(N2CCC3(CC2)CN(CCO)c2ccccc23)ncn1 | 112.4
28 | CN1CCN(C(=O)[C@@H]2C[C@@H]3CCN(c4cccc(F)c4)C[C@H]3O2)CC1 | 96.73
29 | C[C@@H]1CN(C(=O)C2(Cn3cccn3)CC2)CC[C@@]1(O)C1CC1 | 95.17
30 | CC(=O)c1cccc(S(=O)(=O)N2CSCC2C(=O)NCC(F)(F)F)c1 (stereo not drawn) | 8.95
31 | COc1ccc(OCC(=O)NC(C)c2ccccc2)c(C(=O)O)c1 (stereo not drawn) | -7.994
32 | N#CCCNC(=O)CSc1ccc(F)cc1F | -9.893
33 | CCOC[C@@]12CCC[C@@H]1CN(C(=O)c1ccc(OC)cc1)C2 | 116.5
34 | Cc1csc2ncc(-c3ccnc(N4CCC[C@@H]4CO)n3)c(=O)n12 | 56.16
35 | COc1cc(CCC(=O)NC2CC2)ccc1OCC(F)(F)F | -6.568
36 | CCn1ccc2ccc(CN3CCCC3c3nc(C(C)C)no3)cc21 (stereo not drawn) | -10.44
37 | CCN1CC(C(=O)NCc2ccccc2-n2cccn2)CC1=O (stereo not drawn) | 3.983
38 | Nc1ncccc1CN1CCCn2nc(CCC(=O)NC3CC3)cc2C1 | 172.9
39 | COc1ccc(C(=O)C2CCCN(c3cc(N)ncn3)C2)c(C)c1 (stereo not drawn) | -12.01
40 | Cc1nccn1CCC1CCN(C2CCC3(CCNCC3)CC2)CC1 | 84.73
41 | CN(C)C[C@H]1C[C@H](CO)CN(C(=O)c2cc(S(N)(=O)=O)ccc2F)C1 | -6.33
42 | CCc1cc(=O)[nH]c2nnc(SCC(=O)OC)n12 | -19.07
43 | NCC1CCCCN1Cc1cc(O)c2cccc(F)c2n1 (stereo not drawn) | -47.52
44 | CC(C)N1CCN2C(=O)N(C3CCCCC3)C[C@H]2C1 | 0.5796
45 | CC(C)C(=O)Nc1cccc(CNC(=O)CSCc2ccccn2)c1 | 119.7
46 | c1ccc2oc(CCCN3CCCC3Cn3cncn3)nc2c1 (stereo not drawn) | -5.809
47 | CC(C#N)(NC(=O)COc1ccccc1Br)C1CC1 (stereo not drawn) | 18.27
48 | CCCC(=O)NCC1CCCN(Cc2cc(C)c(C)o2)C1 (stereo not drawn) | -7.568
49 | COc1ccc(N(C(=O)c2cnc(C)cn2)C(C)C)cc1F | 9.374
50 | COc1cc2nc(C)sc2cc1NC(=O)C(C)NC(N)=O (stereo not drawn) | -2.888

Row | Compound | Percent Effect [%]
51 | FC(F)(F)c1ccnc(N2CCCN(Cc3ccccn3)CC2)n1 | 100.8
52 | Cc1ccc(C(=O)N2CCc3ncnc(C)c3CC2)o1 | -4.866
53 | O=c1[nH]nc2c(N3CCOCC3)nccn12 | 105.6
54 | O=C1Nc2ccccc2/C1=C1\CCCN1 | 133.6
55 | Cc1nc(CNC2CC(=O)N(CCc3cccc(Cl)c3)C2)c[nH]1 (stereo not drawn) | 91.72
56 | Cn1ccc(C(=O)NCc2ccccc2Cn2ccnc2)cc1=O | -5.249
57 | CC(C)c1ncncc1C(=O)N1CCN(Cc2cscn2)CC1 | -5.142
58 | CCCn1cc(C(=O)n2nc(C)cc2C)c(S(=O)(=O)N2CCSCC2)n1 | -15.72
59 | CC(C)c1ccc(C(C)NC(=O)N2CCC(n3cncn3)CC2)cc1 (stereo not drawn) | -4.399
60 | CCc1nc(C2CCCN2CC(=O)Nc2nnc(C)s2)no1 (stereo not drawn) | 78.74
61 | O=C(O)[C@@H]1CN(CCOCCO)C[C@H]1c1ccccc1 | -10.46
62 | O=C(CC1CC1)N1CCCn2nnc(CNc3ncccn3)c2C1 | 92.45
63 | CCOc1ccccc1C(C(=O)O)N(C)Cc1nc(C)c[nH]1 (stereo not drawn) | 110.9
64 | Cn1nc(C#N)c2c1CN(C(=O)c1nc[nH]n1)CCC2 | -49.74
65 | CN(CC1CCOCC1)C(=O)NCCCN1CCCCC1 | -10.18
66 | Cc1cc(NC(=O)[C@H]2CCCCN2C(=O)OC(C)(C)C)no1 | 12.93
67 | CCn1nc(C)c(CN(Cc2ccccn2)Cc2ccccc2Cl)c1C | 105.5
68 | COCCCN(C)c1ncccc1I | 0.1394
69 | O=C1NCC(C(=O)N(Cc2ccc(C(F)(F)F)cc2)C2CC2)N1 (stereo not drawn) | -7.127
70 | CC(=O)Nc1nc(-c2ccccc2)c[nH]1 | -21.73
71 | Cc1cc(CS(=O)(=O)N(C)C(C)c2ccc(F)cc2)on1 (stereo not drawn) | -9.775
72 | NC(=O)CC1CCCCN1C(=O)c1ccc2cc[nH]c2c1 (stereo not drawn) | -8.838
73 | CCOCc1nc2c(c(NCc3cc(C)on3)n1)CCN(C(C)=O)CC2 | -0.7778
